Results with a measured potency or affinity are listed apart. Active and inactive are the calls of the source. No rule for the calls is given here.

The assay relates to Drosophila melanogaster bursicon receptor LGR2 (rickets). The assay can be described thus: blockers of bursicon-stimulated LGR2 cAMP reporter – cell-based, HEK293, CRE-luciferase reporter, cherry pick, set 2, dose response (AID 743343). The conditions noted are these: bursicon-induced cAMP antagonist; series mostly up to 35 µM.
In the case of `COc1ccc(N(CC(=O)NCc2cccs2)S(=O)(=O)c2ccc(C(C)=O)cc2)cc1`, the molecule was classed as inactive. On to `COCC(=O)N[C@@H]1CC[C@@H](CC(=O)NCc2ccccc2OC)O[C@@H]1CO`, for which the result was inactive.

Turning to `Cc1ccc(CNS(=O)(=O)c2ccc3c(c2)CCN3C(=O)CCCC(=O)O)cc1`, the molecule was classed as inactive. Then `C[C@H](CO)N1C[C@H](C)[C@@H](CN(C)CC2CCOCC2)Oc2ncc(Br)cc2C1=O`, with “inactive”; and `C[C@H](CO)N1C[C@H](C)[C@H](CN(C)C(=O)CN2CCOCC2)Oc2ncc(C#CCN(C)C)cc2C1=O`, with “inactive”. Then `COc1ccc(-c2nc(N)n(C(=O)c3cccs3)n2)cc1`, with “inactive”; and `C=CCn1c(SCC(=O)Nc2ncc(Cc3ccc(C)c(Cl)c3)s2)nnc1-c1ccncc1`, with “inactive”; and `CC(C)(C)c1nc2ccc(Cl)cn2c1CC1CCCCC1`, with “inactive”. Then `N#C[C@@H]1[C@H](c2ccc(C#CC3CCCCC3)cc2)[C@@H](CO)N1C(=O)c1cccc(F)c1`, with “inactive”; and `CCOC(=O)C1=CCN(S(=O)(=O)c2ccccc2C)C1c1cccc(C)c1` (stereo not drawn), with “inactive”. In the case of `O=C(Nc1ccc(N2CCOCC2)c(S(=O)(=O)Nc2ccccc2Cl)c1)c1ccc(F)cc1`, the molecule was classed as inactive. For the molecule `O=C(Cc1ccncc1)NCC[C@H]1CC[C@H](NC(=O)C2CCCC2)[C@H](CO)O1`, the outcome was inactive. As for `C[C@H]1CN([C@@H](C)CO)C(=O)Cc2cc(NC(=O)Nc3ccc(F)cc3)ccc2O[C@H]1CN(C)CC1CCCCC1`, the molecule was classed as inactive. Take `CCCCN(Cc1ccccc1)S(=O)(=O)c1cc2c(cc1Br)CC(C)N2C(C)=O` (stereo not drawn): the outcome was inactive. Consider `N#C[C@H]1[C@@H](c2ccc(C3=CCCCC3)cc2)[C@H](CO)N1C(=O)c1ccccn1`, for which the outcome was inactive.

For `Cc1ccc2nc(NC(=O)CCCC(=O)O)sc2c1`, the call was inactive.

Regarding `Cc1ccc(NC(=O)c2ncn(CC(=O)NCc3ccc4[nH]ccc4c3)n2)cc1C`, the result was inactive. In the case of `O=C(NCCOc1ccccc1)[C@@H]1CCCN1C(=O)c1cccs1`, the call was inactive. As to `CCOC(=O)C(C)N1c2cccc3cccc(c23)S1(=O)=O` (stereo not drawn), the call was inactive. Then `Cc1cc(Cl)ccc1OCCCC(=O)Nc1cc(S(=O)(=O)N2CCOCC2)ccc1N1CCOCC1`, with “inactive”; and `CCc1nnc(NC(=O)CSc2nnc3ncccn23)s1`, with “inactive”. In the case of `COCC#Cc1ccc2c(c1)O[C@H](CN(C)S(=O)(=O)c1cccc(F)c1)[C@@H](C)CN([C@H](C)CO)S2(=O)=O`, the molecule was called inactive. Regarding `CNCc1ccccc1Sc1ccc(O)c(O)c1`, the molecule was called inactive.

With `CC(=O)N1CCc2cc(S(=O)(=O)C(C)CC(=O)NCc3ccco3)ccc21` (stereo not drawn), the call was inactive. In the case of `CC1(c2ccccc2Cl)NC(=O)N(CC(=O)N2CCc3ccccc32)C1=O` (stereo not drawn), the outcome was inactive.

On to `COc1ccc(S(=O)(=O)N2CCN(C(=O)c3ccc(C)o3)CC2)cc1`, for which the call was inactive. Then `C[C@H](CO)N1C[C@H](C)[C@@H](CN(C)C(=O)Nc2ccc3c(c2)OCO3)Oc2c(cccc2N(C)C)C1=O`, with “inactive”; and `C[C@@H]1CN([C@@H](C)CO)S(=O)(=O)c2ccc(C3=CCCC3)cc2O[C@H]1CN(C)C(=O)c1ccccc1`, with “inactive”; and `Cc1ccc2nc(-c3ccc(NC(=O)c4cccnc4)cc3)oc2c1`, with “inactive”.

`O=C(Nc1cc(S(=O)(=O)Nc2ccccc2Cl)ccc1O)c1ccc(F)cc1F`: the molecule was called inactive.

On to `O=S(=O)(Nc1ccc(O)c2ccccc12)c1ccc(OC(F)(F)F)cc1`, for which the molecule was classed as inactive. In the case of `CC(C)c1ccc(NC(=O)N2CCN(S(=O)(=O)c3ccccc3)CC2)cc1`, the molecule was classed as inactive. Then `C[C@@H]1CN([C@H](C)CO)C(=O)Cc2cc(NC(=O)Nc3ccc(F)cc3)ccc2O[C@@H]1CN(C)CC1CCCCC1`, with “inactive”. With `O=[N+]([O-])c1cc(S(=O)(=O)N2CCCCCC2)ccc1Cl`, the outcome was inactive. As for `Cc1ccc(S(=O)(=O)Nc2ccc3c(c2)CC(=O)N([C@H](C)CO)C[C@H](C)[C@H](CN(C)Cc2ccc(Cl)c(Cl)c2)O3)cc1`, the call was inactive. For `CCCCOc1cc(NCc2ccccc2)c2ncn(C(C)C)c2c1` the value was “inactive”; for `CC(=O)c1c(C)[nH]c(C(=O)CN2C(=O)NC(C)(c3ccc(C)cc3)C2=O)c1C` (stereo not drawn), “inactive”.

For the molecule `Cc1ccc(S(=O)(=O)N(C)C[C@H]2Oc3cc(Br)ccc3S(=O)(=O)N([C@H](C)CO)C[C@H]2C)cc1`, the call was inactive.
